# Among all 340,000 compounds or so, about 1,000 (0.29%) were called active. No stated cut-off is given here; in the data, inconclusive means inhibition above about 29% without an active follow-up result; inactive means below that. The list is a sample of the results. Entries with a potency or affinity are not part of this list.
# Target: Genome polyprotein (Dengue virus type 2 (strain 16681-PDK53)) (UniProt P29991)
# Assay: flavivirus cap methylation enzyme inhibition – biochemical, confirmation dose response, primary screen (AID 588689)
# Details: Dengue-2 NS5 methyltransferase capping enzyme assay, at 25 µM, stronger effect = higher value
# [1] = measured here: pilot screen replicate inhibition
SMILES,inhibition,inhibition [1] [%]
CCOC(=O)CC(=O)CSc1ccc2nnc(-c3ccc(F)cc3)n2n1,0.81% (inactive),
CC(C)CCN1CN(S(=O)(=O)c2cccs2)c2nc3ccccc3nc21,-2.77% (inactive),
COc1cc(NC(=S)NN2CCN(C)CC2)cc(OC)c1,-3.9% (inactive),
N#C/C(=C\C=C\c1ccccc1[N+](=O)[O-])c1nc(-c2ccc3c(c2)OCO3)cs1,-0.69% (inactive),
COc1ccc(-c2cc(C(F)(F)F)n3nc(C(=O)NCc4ccco4)cc3n2)cc1,-2.82% (inactive),
CCc1ccc(N2C(=O)c3sc4nnc(C)c(=O)n4c3C2=O)cc1,-0.68% (inactive),5.46
Cc1ccc(N2C(=O)c3sc4nnc(C)c(=O)n4c3C2=O)cc1,0% (inactive),
Cc1ccc(S(=O)(=O)N2CCCCC2)cc1NC(=O)c1ccco1,-2.75% (inactive),
Cc1ccc(C)c(OCc2cc(C(=O)NC(C)c3cnn(C)c3)no2)c1 (configuration not stated),-5% (inactive),
CCOC(=O)N1CCC(Nc2c(-c3ccc(C)c(C)c3)c(=O)c2=O)CC1,-8.18% (inactive),
COc1ccc(S(=O)(=O)Nc2cccc3c2O[C@H](CN(C)C(=O)Nc2ccc(C(F)(F)F)cc2)[C@@H](C)CN([C@H](C)CO)C3=O)cc1,-2.11% (inactive),
O=C(CN1C(=O)/C(=C/c2ccco2)SC1=S)Nc1ccc(C(=O)O)c(O)c1,36.5% (inactive),
O=C(CCCN1C(=O)/C(=C\c2cccs2)SC1=S)Nc1ccc(O)cc1C(=O)O,-9.83% (inactive),
O=C(CCCN1C(=O)/C(=C\c2ccccc2)SC1=S)Nc1ccc(O)cc1C(=O)O,20.6% (inactive),
O=C(CN1C(=O)S/C(=C\c2cccs2)C1=O)Nc1ccc(O)c(C(=O)O)c1,8.14% (inactive),
O=C(CN1C(=O)S/C(=C\c2cccs2)C1=O)Nc1ccc(C(=O)O)c(O)c1,15% (inactive),
Cc1ccc(/C=C2\SC(=S)N(CCC(=O)NNC(=O)c3ccc(O)cc3)C2=O)cc1,-0.88% (inactive),
O=C(CCN1C(=O)/C(=C/c2ccco2)SC1=S)Nc1ccc(C(=O)O)c(O)c1,48.7% (inactive),
O=C(CN1C(=O)S/C(=C\c2cccs2)C1=O)Nc1ccc(O)cc1C(=O)O,14.3% (inactive),
CC(C)(CNC(=O)c1ccccc1F)CNC(=O)c1ccccc1F,3.07% (inactive),
CC(C)OC(=O)N(C)C[C@H]1OCc2cnnn2CCCC(=O)N([C@H](C)CO)C[C@H]1C,-3.41% (inactive),
COc1ccc(C2=NS(=O)(=O)N(C)C(C(=O)NC3CCCCC3)=C2)cc1OC,-5.5% (inactive),
O=S(=O)(CCc1nc2ccccc2o1)c1ccc2ccccc2c1,-2.77% (inactive),
CC(Sc1nnc(COc2ccc(Cl)cc2)n1Cc1ccccc1)C(=O)O (configuration not stated),0.73% (inactive),
CCN(CC)C(=O)C1=C(C)N(CCC2=CCCCC2)C(=O)C(CC(=O)NCC2CCCCC2)C1 (configuration not stated),-0.57% (inactive),
O=[N+]([O-])c1cc(C(F)(F)F)cc([N+](=O)[O-])c1NN=C1CCCCC1,-139% (inactive),
CC1(C)CC(=O)C=C(NCc2ccc(C(=O)O)cc2)C1,-7.73% (inactive),
COc1ccc(CN2C(=O)C(C)Nc3ncnc(N4CCOCC4)c32)cc1 (configuration not stated),-5.79% (inactive),

SMILES,inhibition,inhibition [1] [%]
COc1ccc(S(=O)(=O)N(CCCN2CCOCC2)Cc2cccc3ccccc23)cc1,1.67% (inactive),
CCN(CC)c1ccc(C(=C2C=CC(=[N+](CC)CC)C=C2)c2ccc(S(=O)(=O)O)cc2S(=O)(=O)[O-])cc1,1.48% (inactive),
CCN(CC)c1ccc(C(=C2C=CC(=[N+](CC)CC)C=C2)c2ccc(N(CC)CC)cc2)cc1,17% (inactive),
Cc1ccc2[nH]cc(CCNC(=O)c3ccc4c(c3)OCO4)c2c1,1.31% (inactive),-1.82
O=S(=O)(NCc1nnc2ccccn12)c1ccc(F)cc1,-3.63% (inactive),
Cc1sc(N2C(=O)C3C4C=CC(C4)C3C2=O)c(C#N)c1C (configuration not stated),-2.18% (inactive),
CC(C)[C@H](NC(=O)c1c(F)cccc1F)C(=O)OCC(=O)NNC(=O)c1ccccc1,-2.88% (inactive),
CN(C)c1ccc(Cc2ccc(N(C)C)cc2)cc1,4.45% (inactive),
CN(C)c1ccc2c(O)cc(=O)n(C)c2c1,23.3% (inactive),
COc1cc(NC(=O)c2cccs2)c(OC)cc1NC(=O)c1cccs1,-7.78% (inactive),
CCC(C)N(C(=O)CSc1nc(C)nc2ccccc12)C1CCS(=O)(=O)C1 (configuration not stated),-9.59% (inactive),
O=C(c1ccccc1)N1CCN(c2ccc(N3CCOCC3)nn2)CC1,0.74% (inactive),
C[C@H](CO)N1C[C@H](C)[C@H](CN(C)C(=O)Nc2ccccc2)OCc2cnnn2CCCC1=O,1.65% (inactive),
O=C1C=C(Nc2cccnc2)c2ccccc2C1=O,33.2% (inactive),
O=C1C=C(Nc2ccccc2O)c2ccccc2C1=O,19% (inactive),
CSc1nnc(C)c(=O)n1COC(=O)COc1ccc2ccccc2c1,3.64% (inactive),
COc1ccc(-c2c(C#Cc3ccc(N(C)C)cc3)c3ccccc3n2C)cc1,6.35% (inactive),
Cc1cc(-c2ccc([N+](=O)[O-])cc2)nc2ccccc12,0% (inactive),
Cc1nc2c(-c3ccccc3)c(C)nn2c(N)c1-c1ccccc1,-5.49% (inactive),
C[C@@]12C(=O)Nc3cc(F)c(F)cc3C(=O)N1[C@H]1c3cc(Cl)ccc3OC[C@@H]1[C@@H]2c1ccccc1,2.81% (inactive),
Cc1cc(C)c2[nH]c(=O)c(C(c3nnnn3Cc3ccc4c(c3)OCO4)N3CCCCC3)cc2c1 (configuration not stated),9.03% (inactive),
Cc1cc(C)c(NC(=O)CN2C(=O)NC3(CCCCC3)C2=O)c(C)c1,-3.21% (inactive),
Cc1cccc(NC(=O)CN(C)S(=O)(=O)c2ccc(-c3ccc(=O)[nH]n3)s2)c1C,-3.18% (inactive),
CC(=O)CC(=O)NC1CCc2ccccc21 (configuration not stated),-2.7% (inactive),
CCOc1ccc(C(=O)c2ccccc2C(=O)O)cc1OCC,-7.73% (inactive),
CC1=CC(=O)C(C(C)C)=C/C1=N/OS(=O)(=O)c1ccccc1,-4.66% (inactive),
CC1(C)SC(=S)N(/N=C/c2ccccc2)C1N(O)C(=O)Nc1ccc([N+](=O)[O-])cc1 (configuration not stated),-1.56% (inactive),
